Bioassay records (PubChem BioAssay)
TEAD-YAP inh: TEAD-YAP interaction inhibition; HEK-TIYL cells, TEAD-Gal4/YAP UAS-luciferase luminescence; inhibition, % at 9.12 µM; 1.4% of 640,000 active; in the data active means inhibition above about 32%;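 further: 0% = median of test compound wells and 100% = reference inhibitor wells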
MITF inh: inhibitors of human MITF; O75030; inhibition, % at 2.6 µM; 0.91% of 650,000 active; AlphaScreen MITF homodimerization, bead proximity signal; in the data active means inhibition above about 50%;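 further: 0% = vehicle wells with protein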
GPR151 activ: human GPR151 activation. PathHunter beta-arrestin GPR151 cells, luminescence. activation, % at 11.2 µM. 1% of 650,000 active. AID 1508602; in the data active means activation above about 4.9%;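 further: 0% = median of compound wells and 100% = cells with positive control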
FBW7 act: human FBW7 E3 ligase activation, primary screen; normalized activity (activation), % at 26.1 µM; Q969H0; AlphaScreen FBW7–phospho-cyclin E peptide binding, activator screen; 0.13% of 650,000 active; AID 1259310; in the data active means normalized activity above about 1.9%;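 further: purified mutant Fbw7 with reduced substrate affinity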
Target sequence (Q969H0 whole entry, looked up): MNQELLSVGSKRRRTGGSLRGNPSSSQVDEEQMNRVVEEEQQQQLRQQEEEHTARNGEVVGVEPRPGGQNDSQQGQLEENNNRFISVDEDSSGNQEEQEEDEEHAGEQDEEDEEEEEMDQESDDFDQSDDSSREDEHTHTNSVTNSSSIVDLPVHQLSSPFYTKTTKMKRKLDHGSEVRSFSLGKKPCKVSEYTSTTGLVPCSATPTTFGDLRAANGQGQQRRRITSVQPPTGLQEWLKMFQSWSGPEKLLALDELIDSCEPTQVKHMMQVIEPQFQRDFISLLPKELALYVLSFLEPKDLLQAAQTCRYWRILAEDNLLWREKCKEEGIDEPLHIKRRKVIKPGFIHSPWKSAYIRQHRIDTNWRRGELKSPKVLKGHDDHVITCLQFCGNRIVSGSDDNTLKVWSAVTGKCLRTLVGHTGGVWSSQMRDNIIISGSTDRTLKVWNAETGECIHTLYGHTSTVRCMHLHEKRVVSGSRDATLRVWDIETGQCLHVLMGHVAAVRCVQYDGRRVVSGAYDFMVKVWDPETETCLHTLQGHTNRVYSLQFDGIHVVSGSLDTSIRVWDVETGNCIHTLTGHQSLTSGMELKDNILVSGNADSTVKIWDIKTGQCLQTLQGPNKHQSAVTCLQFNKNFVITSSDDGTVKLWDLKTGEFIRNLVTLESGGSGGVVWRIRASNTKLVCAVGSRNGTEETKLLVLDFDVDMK
* marks the source's active call; other numbers are inactive results. Only some compounds are listed: those with a hit (about 3.4% of all), similar ones and a draw of the others.

SMILES	TEAD-YAP inh	MITF inh	GPR151 activ	FBW7 act
CC(=O)N1CCN(S(=O)(=O)c2ccc(S(=O)(=O)N3CCC(C)CC3)cc2)CC1	-2	15	-1	0
CCCCCN1C=CC(=C2C(=O)c3ccccc3C2=O)C=C1	95*	14	-8	2
CCOC(=O)c1c(NC(=O)c2ccc(S(=O)(=O)N3CC(C)CC(C)C3)cc2)sc2c1CCCC2 (configuration not stated)	-7	-5	-1	0
CCOC(=O)c1c(NC(=O)CN(C)C)sc(C)c1C	6	5	0	0
COc1ccccc1N1CCN(C(=O)c2cccc(Br)c2)CC1	36*	19	0	0
COc1ccc(Nc2nccc(NCCc3ccccn3)n2)cc1	-32	16	1	0
O=C(CN1Cc2ccccc2C1)N1CCCC(c2ncncc2-c2ccncc2)C1 (configuration not stated)	4	16	0	3.3*
O=S(=O)(Cc1ccc(Cl)cc1)Nc1ccc2c(c1)OCCO2	41*	3	0	0
O=C(Cn1c2c(c3ccccc31)CCC2)Nc1nccs1	34*	4	0	0
COc1ccc(S(=O)(=O)N2c3ccc(Cl)cc3C(C)=CC2(C)C)cc1	58*	14	0	0
COc1cccc(C(=O)Nc2nc3c(s2)CCC3)c1OC	62*	-4	-9	0
C[C@H]1C(=O)N(C)CCN1C(=O)c1cc(COc2cccc3cnccc23)on1	36*	-10	2	0
c1ccc2c(NC3CCCC3)nc(N3CCNCC3)nc2c1	-5	2	2	0
C/C(=C\c1ccccc1)C(=O)N(C)c1ccccc1	-9	-18	-2	0
CN(CCN1CCc2ccccc2C1)C(=O)CC1C(=O)NCCN1C/C=C/c1ccccc1 (configuration not stated)	-3	-3	0	0
CCN(CC)S(=O)(=O)c1ccc(Cl)c(C(=O)Oc2cccc(NC(=O)c3ccc(OC)cc3)c2)c1	67*	2	-2	0
COc1ccc(NCc2ccc(O)c3ncccc23)cc1	-9	73*	0	-2
CCNC(=O)CN(c1cc(C(F)(F)F)ccc1Cl)S(C)(=O)=O	1	11	0	0
CN1CCC(O)(c2ccc3c(c2)CN(C(=O)c2ccc(Oc4ccccc4)o2)CCO3)CC1	9	-1	0	0
Nc1c(C(=O)c2ccccc2)sc2[nH]c(=O)c(C(=O)O)cc12	2	-4	-1	0
CC(=O)c1ccc(N=Nc2ccc(O)cc2)cc1	99*	16	-8	0
CCOc1ccc2nc(-c3ccc(N)cc3)sc2c1	35*	5	-1	0
CCOc1ccc(-n2c(SCC(=O)NCc3ccc(C)cc3)nc3n[nH]c(C)c3c2=N)cc1	11	4	-1	0
C=C1C[C@H](c2ccccc2)N(C)C[C@H]1C	-3	8	-1	0
Oc1ccc(-c2nc(-c3ccc(Br)cc3)no2)cc1	50*	2	-8	0
SMILES	TEAD-YAP inh	MITF inh	GPR151 activ	FBW7 act
COc1ccc(Cl)cc1NS(=O)(=O)c1ccc(C)cc1OC	52*	-7	0	0
Cn1c(=O)cc(N2CCN(c3cccc(Cl)c3)CC2)[nH]c1=O	38*	-5	-1	0
NC(=O)C1CCN(Cc2ccc(Cl)cc2)CC1	-7	9	1	0
COc1ccc(/C=C2\CCCC3C2=NN(C(=O)CCC(=O)O)C3c2ccc(OC)cc2)cc1 (configuration not stated)	2	11	2	0
Nn1c(SCC(=O)Nc2ccc(N3CCOCC3)cc2)nnc1-c1cccs1	-19	20	0	0
O=C(O)CCC(=O)Nc1ccc(Cl)c(C(=O)O)c1	9	6	-1	0
O=C(O)CCCN1C(=O)/C(=C/c2ccccc2F)SC1=S	54*	12	2	0
Oc1c(C(c2cccs2)N2CCN(c3ccccn3)CC2)ccc2cccnc12 (configuration not stated)	91*	38	1	0
Cn1ncc(-c2ccnc(Nc3ccc(N4CCOCC4)cc3)c2)c1N	35*	0	0	0
CCOC(=O)c1c(NC(=O)C2CC(=O)N(c3ccccc3)C2)sc2c1CCCC2 (configuration not stated)	8	4	-1	0
CCOc1ccccc1CNc1ncnc2c1nc1n2CCCCC1	41*	-1	0	0
c1nc2nc3c(c(Nc4ccc5c(c4)OCCO5)n2n1)CCC3	40*	-7	1	0
O=c1c(CN2CCN(Cc3ccc4c(c3)OCO4)CC2)coc2ccccc12	57*	42	-1	0
CC1(C)CC(NC(=O)C2CC(Cc3cccc(Cl)c3)=NO2)CCO1 (configuration not stated)	-29	8	4	0
C=CCN1/C(=C/c2cccc[n+]2C)Sc2ccccc21	77*	5	2	0
O=C(N/N=C/c1cccc(O)c1O)c1ccccn1	-10	81*	-8	-1
Nc1ccc(S(=O)(=O)NNC(=O)C(=O)NNc2ccccn2)cc1	-4	44	-1	0
O=c1[nH]c(N/N=C/c2ccc(O)cc2O)nnc1Cc1ccccc1	8	104*	-1	0
C=CCn1c(C)cc(C2=NNC(=Nc3ccccc3OC)SC2)c1C	72*	-12	1	0
c1ccc2[nH]c(CNc3nc(Nc4ccncc4)nc4c3ncn4C3CCCCC3)nc2c1	64*	15	0	0
CCOc1ccc2nc(NN)sc2c1	0	10	-3	0
COCCCNc1ncnc2scc(-c3ccccc3)c12	59*	2	2	0
Cc1ccc(C(=O)c2sc3nc(C)cc(C)c3c2N)c(C)c1	6	-6	1	0
COc1cccc(CC(C2CCN(C(=O)C3CCCO3)CC2)N(C)C(=O)c2ccco2)c1 (configuration not stated)	-18	11	1	0
COc1ccccc1C(NC(=O)Cc1ccccc1)c1ccc2cccnc2c1O (configuration not stated)	29	22	0	-1
SMILES	TEAD-YAP inh	MITF inh	GPR151 activ	FBW7 act
O=c1c(=O)n(Cc2ccc(Cl)cc2)ccn1CCc1ccccc1	-1	-16	0	0
Cc1cccc(C(=O)Oc2ccc(C)c(C)c2)c1	2	-22	1	0
Cc1ccc(/C=C(\C#N)c2nn(CCO)c(N)c2C#N)cc1	-35	-1	0	1
CC(C)c1cc(CNC(=O)c2cc(COc3ccc4ncccc4c3)on2)on1	18	12	0	0
CCOC(=O)C1=C(C)NC(SC)=C(C#N)C1CC(C)C (configuration not stated)	38*	2	0	0
O=C1c2cccc([N+](=O)[O-])c2C(=O)N1c1ccc(Br)cc1Cl	9	6	0	0
CCOc1ccc(/C=N/NC(=O)c2ccoc2C)cc1	38*	11	-9	0
Fc1cc(-c2nc(Nc3cccc(Cn4cncn4)c3)ncc2F)cc(N2CCOCC2)c1	88*	2	1	0
CCSc1nc2c(c(=O)[nH]c(=O)n2C)n1CCc1ccc(OC)cc1	43*	-12	0	0
